We go through 18 molecules from PubChem BioAssay (EPA / NIEHS).

The structures appear in SMILES notation. Calls of active or inactive are those of the source. The calls were made as follows: active = hit-call score of the fitted dose curve at least 0.9, where 1 is the maximum; inactive = score below 0.9.

What all share (details): mRNA level, 48 h; actives raise or lower the signal
Read-out in test [1]: ATP-citrate lyase (ACLY), ACLY (gene 47)
Kind of test: LTEA_HepaRG_ACLY: Life Technologies and Expression Analysis (LTEA) Assay for ATP-citrate lyase (ACLY) using HepaRG (AID 2283466). The method, boiled down:
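ACLY mRNA quantified by qRT-PCR on Fluidigm arrays against three housekeeping genes, after 48 h chemical treatment of HepaRG cells (top concentration 100 uM, half-log steps, 0.5% DMSO vehicle). Up- or down-regulation fitted relative to DMSO.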

Read-out in test [2]: Peroxisomal acyl-coenzyme A oxidase 1 (ACOX1) gene, ACOX1 (gene 51)
The test is described as follows: LTEA_HepaRG_ACOX1: Life Technologies and Expression Analysis (LTEA) Assay for Peroxisomal acyl-coenzyme A oxidase 1 (ACOX1) gene using HepaRG (AID 2283467). The method, boiled down:
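ACOX1 transcript levels were quantified by TaqMan qRT-PCR against three housekeeping genes after 48 h chemical exposure of differentiated human HepaRG cells. Exposure used eight half-log steps topping at 100 uM, 0.5% DMSO vehicle, in duplicate. Bidirectional curve fits were made relative to DMSO.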

Read-out in test [3]: Alkaline Phosphatase, Placental (ALPP) gene, ALPP (gene 250)
The test is described as follows: LTEA_HepaRG_ALPP: Life Technologies and Expression Analysis (LTEA) Assay for Alkaline Phosphatase, Placental (ALPP) gene using HepaRG (AID 2283468).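 As to AC50: differentiated human HepaRG liver cells in serum-free induction medium.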 An outline of the steps: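 ALPP transcript level, measured by qRT-PCR and normalized to three housekeeping genes (ACTB, GAPDH, POLR2A), after 48 h dosing of differentiated HepaRG in serum-free induction medium. Top concentration 100 uM with half-log dilutions (8 points, 0.5% DMSO, duplicates); bidirectional fitting relative to DMSO.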

Read-out in test [4]: Bcl-2 (BAD) gene, BAD (gene 572)
The test is described as follows: LTEA_HepaRG_BAD: Life Technologies and Expression Analysis (LTEA) Assay for Bcl-2 (BAD) gene using HepaRG (AID 2283469). An outline of the steps: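 Read-out: qRT-PCR of BAD mRNA, normalized to three housekeeping genes. Human HepaRG cultures got 48 h chemical exposure in 0.5% DMSO, duplicate eight-point half-log series topping at 100 uM. Gain or loss of signal fitted versus DMSO vehicle.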

Read-out in test [5]: Bcl-2 (BAX) gene, BAX (gene 581)
Kind of test: LTEA_HepaRG_BAX: Life Technologies and Expression Analysis (LTEA) Assay for Bcl-2 (BAX) gene using HepaRG (AID 2283470). An outline of the steps:
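qRT-PCR read-out of BAX mRNA, normalized to three housekeeping genes, after 48 h chemical exposure of human HepaRG cells in serum-free induction medium; eight-point half-log series, top 100 uM, 0.5% DMSO vehicle; bidirectional fit versus DMSO.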

Read-out in test [6]: adenosine kinase (ADK) gene, ADK (gene 132)
Kind of test: LTEA_HepaRG_ADK: Life Technologies and Expression Analysis (LTEA) Assay for adenosine kinase (ADK) gene using HepaRG (AID 2283471). The method, boiled down:
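HepaRG (human liver), 48 h chemical exposure, 8-pt half-log series, top 100 uM, 0.5% DMSO vehicle. Readout: ADK mRNA by qRT-PCR vs housekeeping genes; bidirectional curve fit relative to DMSO baseline.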

Read-out in test [7]: Alpha-fetoprotein (AFP) gene, AFP (gene 174)
Kind of test: LTEA_HepaRG_AFP: Life Technologies and Expression Analysis (LTEA) Assay for Alpha-fetoprotein (AFP) gene using HepaRG (AID 2283472). An outline of the steps: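 qRT-PCR (Fluidigm TaqMan) readout of AFP transcript, normalized to three housekeeping genes, fitted bidirectionally against 0.5% DMSO baseline. HepaRG cells received chemicals for 48 h in serum-free induction medium, top concentration 100 uM, half-log steps.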

Read-out in a further test: BCL2L11 (gene 10018)
Kind of test: LTEA_HepaRG_BCL2L11: Life Technologies and Expression Analysis (LTEA) Assay for Bcl-2 (BCL2L11) gene using HepaRG (AID 2283473). The method, boiled down:
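BCL2L11 transcript levels are measured by Fluidigm qRT-PCR, normalized to three housekeeping genes. HepaRG cultures were plated 48 h, then treated 48 h with test chemical (top 100 uM, half-log, 0.5% DMSO vehicle); curves were fitted bidirectionally against DMSO.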

Read-out in test [8]: Apolipoprotein A-V (APOA5) gene, APOA5 (gene 116519)
The test is described as follows: LTEA_HepaRG_APOA5: Life Technologies and Expression Analysis (LTEA) Assay for Apolipoprotein A-V (APOA5) gene using HepaRG (AID 2283474). An outline of the steps: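 APOA5 transcript levels were quantified by qRT-PCR, normalized to three housekeeping genes, after 48 h chemical treatment of HepaRG cells (8 points, 100 uM maximum, half-log steps, 0.5% DMSO). Curves fitted in both directions against vehicle.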

Read-out in test [9]: Apoptosis regulator Bcl-2 (Homo sapiens) (UniProt P10415)
The test is described as follows: LTEA_HepaRG_BCL2: Life Technologies and Expression Analysis (LTEA) Assay for Bcl-2 gene using HepaRG (AID 2283475).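 Also: BCL2 transcript by TaqMan qRT-PCR normalised to ACTB GAPDH and POLR2A.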 An outline of the steps:
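qRT-PCR read-out (Fluidigm TaqMan) of BCL2 transcript, normalised to three housekeeping genes, after 48 h chemical exposure of HepaRG cells; 8-point half-log series, top 100 uM, 0.5% DMSO vehicle. Gain or loss of signal fitted relative to DMSO baseline.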

Chain of Apoptosis regulator Bcl-2 (Homo sapiens) (P10415 whole entry, looked up): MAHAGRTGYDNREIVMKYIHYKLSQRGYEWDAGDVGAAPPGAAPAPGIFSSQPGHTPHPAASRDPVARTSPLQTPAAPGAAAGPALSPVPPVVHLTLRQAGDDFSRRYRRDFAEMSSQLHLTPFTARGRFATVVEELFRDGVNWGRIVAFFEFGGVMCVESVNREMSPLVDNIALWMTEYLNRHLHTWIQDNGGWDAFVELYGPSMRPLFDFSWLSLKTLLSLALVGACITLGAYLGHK

What is called AC50 is the midpoint of the concentration-response curve, whichever way the signal moves. With `CC(COc1ccc(Oc2ccccc2)cc1)Oc1ccccn1` (stereo unspecified), the outcome in [1], in [2], in [3], in [4], in test [5] and in [6] was inactive. The call (in the test with BCL2L11 (gene 10018); in test [8]; in test [9]) was inactive. Moreover, the AC50 in [7] was 38.9 µM (active).

For `CCCOc1nn(C(=O)NS(=O)(=O)c2ccccc2C(=O)OC)c(=O)n1C`, the molecule was classed as inactive in [1], in test [2], in test [3], in test [4], in [5] and in [6]. In addition, the molecule was classed as inactive (in test [7]; with BCL2L11 (gene 10018); in test [8]; in [9]).

For the molecule `CCOC(=O)COc1cc(-c2nn(C)c(OC(F)F)c2Cl)c(F)cc1Cl`, the call in test [1], in [2], in test [3], in test [4], in test [5] and in [6] was inactive. The outcome (in test [7]; with BCL2L11 (gene 10018); in test [8]; in test [9]) was inactive.

Take `CC(C1CC1)C(O)(Cn1cncn1)c1ccc(Cl)cc1` (stereo unspecified): the AC50 is 31.7 µM (active) in test [1] and 20.5 µM (active) in test [7]. In addition, the result (in test [2]; in [4]; in test [5]; in [6]; with BCL2L11 (gene 10018); in test [8]) was inactive. In addition, in [9], the molecule was called inactive.

With `COP(=O)(NC(C)=O)SC` (stereo unspecified), the outcome in test [1], in [2], in [3], in [4], in [5] and in [6] was inactive. For the same molecule, the molecule was called inactive (in test [7]; with BCL2L11 (gene 10018); in test [8]; in test [9]).

Regarding `CC(C)=CC1C(C(=O)OCN2C(=O)C3=C(CCCC3)C2=O)C1(C)C` (stereo unspecified), the molecule was classed as inactive in test [1], in test [2], in test [3], in [4], in test [5] and in [6]. Besides, the molecule was called inactive (in test [7]; with BCL2L11 (gene 10018); in test [8]; in test [9]).

In the case of `CON=C(C(=O)OC)c1ccccc1CON=C(C)c1cccc(C(F)(F)F)c1`, the result in test [1], in [2], in test [3], in [4], in [5] and in [6] was inactive. Besides, the molecule was classed as inactive (in test [7]; with BCL2L11 (gene 10018); in test [8]; in [9]).

With `CNC(=O)Oc1cccc2c1OC(C)(C)O2`, the molecule was called inactive in [1], in test [2], in test [3], in test [4], in test [5] and in test [6]. The result (in [7]; in the test with BCL2L11 (gene 10018); in test [8]; in [9]) was inactive.

Consider `CNC(=O)ON=C(C)SC`, for which the call in [1], in [2], in test [3], in [4], in [5] and in test [6] was inactive. In addition, the molecule was classed as inactive (in [7]; in the test with BCL2L11 (gene 10018); in [8]; in [9]).

Take `CSC1=N[C@@](C)(c2ccccc2)C(=O)N1Nc1ccccc1`: the molecule was called inactive in test [1], in test [4], in [5] and in test [6]. The AC50 in test [2] was 27.3 µM (active); in test [3], 13.3 µM (active); in test [7], 35.2 µM (active); with BCL2L11 (gene 10018), 12.6 µM (active); in [8], 33.8 µM (active); in [9], 30.2 µM (active).

For `CCC(=NOC/C=C/Cl)C1=C(O)CC(C2CCOCC2)CC1=O` (stereo unspecified), the molecule was called inactive in test [1], in test [2], in test [3], in [4], in [5] and in [6]. Also, the molecule was called inactive (in [7]; with BCL2L11 (gene 10018); in [8]; in test [9]).

For `CCOP(=S)(OCC)OC(Cl)C(Cl)(Cl)Cl` (stereo unspecified), the outcome in test [1], in test [2], in [3], in [4], in test [5] and in test [6] was inactive. Besides, the call (in test [7]; with BCL2L11 (gene 10018); in test [8]; in [9]) was inactive.

As to `COP(=O)(OC)OC(Br)C(Cl)(Cl)Br` (stereo unspecified), the outcome in [1], in test [2], in test [3], in test [4], in test [6] and in test [7] was inactive. In addition, the outcome in [8] and in test [9] was inactive.

In the case of `CCCCOC(=O)c1ccccc1C(=O)O`, the molecule was called inactive in test [1], in [2], in test [3], in test [4], in [5] and in test [6]. For the same molecule, the outcome (in test [7]; with BCL2L11 (gene 10018); in test [8]; in test [9]) was inactive.

For the molecule `CCOP(=S)(Oc1cnc(C(C)(C)C)nc1)OC(C)C` (stereo unspecified), the AC50 was 85.6 µM (active) in [1], 2.27 µM (active) in test [2] and 19.4 µM (active) in [7]. For the same molecule, the outcome (in test [3]; in test [4]; in test [5]; in test [6]; with BCL2L11 (gene 10018); in test [8]) was inactive. In [9], the molecule was classed as inactive.

In the case of `C#CC(C)(C)NC(=O)c1cc(Cl)cc(Cl)c1`, the outcome (in test [1]; in [2]; in test [4]; in test [5]; in test [6]; with BCL2L11 (gene 10018)) was inactive. In addition, the molecule was called inactive in test [8] and in [9]. In addition, the half-maximal activity concentration (AC50) in test [3] was 17.3 µM (active).

Regarding `CN(C)[C@@H]1C(=O)C(C(N)=O)=C(O)[C@@]2(O)C(=O)C3=C(O)c4c(O)cccc4[C@@](C)(O)[C@H]3[C@H](O)[C@@H]12`, the result in test [1], in test [2], in test [3], in test [4], in test [5] and in [6] was inactive. Further, the molecule was called inactive (in test [7]; with BCL2L11 (gene 10018); in test [8]; in [9]).

With `CCOP(=S)(OCC)Oc1cc(C)nc(C(C)C)n1`, the molecule was called inactive in test [1], in test [2], in [3], in [4], in [5] and in [6]. In addition, the call (in test [7]; with BCL2L11 (gene 10018); in test [8]; in test [9]) was inactive.
